Test results published in PubChem BioAssay (Tox21).
“And” between values parts separate entries of the source, which are not always exact repeats. Equal entries are not always repeated. Some compounds were tested as several samples or in several runs, with calls that do not always agree. The source made the active and inactive calls. Unless noted, the call rests on the fitted dose curve; in most records, active means well fitted curve in the direction sought with a large enough effect in the repeat runs; inconclusive means weak or mixed curves; inactive means no such curve, though single readings can be large; an effect the other way counts as inactive or inconclusive.

Columns and labels:
[1] = qHTS assay for identifying genotoxic compounds that show differential cytotoxicity against isogenic chicken DT40 cell lines with known DNA damage response pathways - wild type cell line (AID 743012); further: nearly all actives have a fitted effect of over 60% in size; further: potency means the concentration at half of the fitted maximal effect
In short: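 300 wt DT40 cells/well; cpd (DMSO) pintool-transferred after ~0.5 h at 37 C/5% CO2; 40 h incubation; CellTiter-Glo added, 30 min RT; luminescence read.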

[2] = qHTS assay for identifying genotoxic compounds that show differential cytotoxicity against isogenic chicken DT40 cell lines with known DNA damage response pathways - Rev3 mutant cell line (AID 743014); further: nearly all actives have a fitted effect of over 55% in size; further: potency means the concentration at half of the fitted maximal effect
[3] = qHTS assay for identifying genotoxic compounds that show differential cytotoxicity against isogenic chicken DT40 cell lines with known DNA damage response pathways - Rad54/Ku70 mutant cell line (AID 743015); further: nearly all actives have a fitted effect of over 60% in size; further: potency means the concentration at half of the fitted maximal effect
[4] = qHTS assay to identify small molecule antagonists of the androgen receptor (AR) signaling pathway - cell viability counter screen (AID 743033; further: nearly all actives have a fitted effect of over 45% in size; further: potency means the concentration at half of the fitted maximal effect)
[5] = target: Androgen receptor (Homo sapiens) (UniProt P10275); test: qHTS assay to identify small molecule antagonists of the androgen receptor (AR) signaling pathway (AID 743035; active means well fitted inhibition curve with a large enough effect in the signal ratio in the repeat runs, not every such curve was filed as active; inconclusive means weak or mixed curves, or effect the other way; inactive means no such curve, though single readings can be large or run the other way; the % refers to the signal ratio; further: potency means the concentration at half of the fitted maximal effect)
In short: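 In this cell-based reporter screen, compounds were tested in concentration series against R1881-activated HEK293 cells expressing beta-lactamase under UAS control; after 16 h at 37C, FRET substrate was added and fluorescence read 2 h later.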

[6] = target: Androgen receptor (Homo sapiens) (UniProt P10275); test: qHTS assay to identify small molecule agonists of the androgen receptor (AR) signaling pathway using the MDA cell line (AID 743040; further: on the % scale 0 is the no-effect control and ±100 the full control effect; nearly all actives have a fitted effect of over 20% in size)
In short: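 Agonist activity is measured as luciferase luminescence in human MDA-kb2 cells whose MMTV reporter responds to both AR and GR. Compounds in DMSO incubate 16 h at 37C, 0% CO2, and ONE-Glo is read after 30 min.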

[7] = qHTS assay to identify small molecule antagonists of the androgen receptor (AR) signaling pathway using the MDA cell line - cell viability counter screen (AID 743041; further: nearly all actives have a fitted effect of over 45% in size; further: potency means the concentration at half of the fitted maximal effect)
In short: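 qHTS viability read-out; MDA-kb2 AR-luc; R1881-stimulated; 16 h exposure at 37C, 0% CO2; CellTiter-Fluor, 30 min; fluorescence intensity.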

[8] = target: Androgen receptor (Homo sapiens) (UniProt P10275); test: qHTS assay to identify small molecule antagonists of the androgen receptor (AR) signaling pathway using the MDA cell line (AID 743042; further: potency means the concentration at half of the fitted maximal effect; nearly all actives have a fitted effect of over 55% in size)
In short: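 MDA-kb2 cells (human breast carcinoma, stably carrying an MMTV-luciferase reporter responsive to AR and GR) were plated at 3,000 cells/well and preincubated 5 hr at 37C, then given compound plus R1881 agonist for 16 h. ONE-Glo luminescence was read.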

[9] = qHTS assay to identify small molecule antagonists of the thyroid receptor (TR) signaling pathway - cell viability counter screen (AID 743064); further: nearly all actives have a fitted effect of over 50% in size; further: potency means the concentration at half of the fitted maximal effect
In short: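 GH3.TRE-Luc rat pituitary cells dosed after 4 hr plating, co-stimulated with T3 at 1 nM final, incubated 23.5 h at 37 C. Viability measured in the same wells by CellTiter-Fluor fluorescence after 30 min further at 37 C.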

[10] = qHTS assay to identify small molecule antagonists of the estrogen receptor alpha (ER-alpha) signaling pathway - cell viability counter screen (AID 743074; calls by dose curve; further: nearly all actives have a fitted effect of over 45% in size; further: potency means the concentration at half of the fitted maximal effect)
[11] = qHTS assay to identify small molecule antagonists of the estrogen receptor alpha (ER-alpha) signaling pathway using the BG1 cell line - cell viability counter screen (AID 743081);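 further: compound given together with 17beta-estradiol as the ER stimulus; nearly all actives have a fitted effect of over 45% in size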; further: potency means the concentration at half of the fitted maximal effect
Aromatase (Homo sapiens) = Aromatase (Homo sapiens) (UniProt P11511); test: qHTS assay to identify aromatase inhibitors (AID 743083); further: nearly all actives have a fitted effect of over 55% in size; further: potency means the concentration at half of the fitted maximal effect
[12] = qHTS assay to identify small molecule antagonists of the thyroid receptor (TR) signaling pathway (AID 743065); further: nearly all actives have a fitted effect of over 55% in size; further: potency means the concentration at half of the fitted maximal effect
In short: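 GH3.TRE-Luc rat pituitary cells carrying two TR response elements driving luciferase were plated for 4 h, given compound plus 1 nM T3 (final), and incubated 23.5 h at 37 C. ONE-Glo luminescence measured reporter inhibition; CellTiter-Fluor fluorescence tracked cytotoxicity.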

[13] = system: thyroid hormone receptor (rat, GH3 cells); test: qHTS assay to identify small molecule agonists of the thyroid receptor (TR) signaling pathway (AID 743066; calls by dose curve; further: on the % scale 0 is the no-effect control and ±100 the full control effect)
[14] = target: Estrogen receptor (Homo sapiens) (UniProt P03372); test: qHTS assay to identify small molecule agonists of the estrogen receptor alpha (ER-alpha) signaling pathway (AID 743075; calls by dose curve; further: potency means the concentration at half of the fitted maximal effect; on activation: on the % scale 0 is the no-effect control and ±100 the full control effect); settings: HEK293 ER-alpha-UAS-bla, beta-lactamase FRET ratio, 18 h; activation: at 70.1 µM (top of the series)
[15] = target: Estrogen receptor (Homo sapiens) (UniProt P03372); test: qHTS assay to identify small molecule antagonists of the estrogen receptor alpha (ER-alpha) signaling pathway (AID 743069; active means well fitted curve in the direction sought with a large enough effect in the signal ratio in the repeat runs, not every such curve was filed as active; inconclusive means weak or mixed curves, or effect the other way; inactive means no such curve, though single readings can be large or run the other way; the % refers to the signal ratio; further: potency means the concentration at half of the fitted maximal effect)
In short: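 Screening used a UAS-driven beta-lactamase reporter integrated into HEK293 cells expressing ER-alpha, stimulated with 17beta-estradiol alongside test compounds over 18 hr at 37C; signal came from LiveBLAzer B/G FRET fluorescence.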

[16] = qHTS assay to identify small molecule antagonists of the estrogen receptor alpha (ER-alpha) signaling pathway using the BG1 cell line (AID 743080; calls by dose curve;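 further: BG1 cells stimulated with 17beta-estradiol alongside compound; nearly all actives have a fitted effect of over 25% in size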; further: potency means the concentration at half of the fitted maximal effect)
In short: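 Luminescence from a 4×ERE-luciferase reporter in BG1-Luc-4E2 cells served as read-out. Cells, pre-cultured 5 days in stripped-serum phenol-red-free medium, were exposed to compound with 17beta-estradiol co-stimulation for 21.5 h at 37 C.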

[17] = target: Estrogen receptor (Homo sapiens) (UniProt P03372); test: qHTS assay to identify small molecule agonists of the estrogen receptor alpha (ER-alpha) signaling pathway using the BG1 cell line (AID 743079); settings: BG1Luc4E2 cells, ERE-luciferase agonist, 22 h; further: on the % scale 0 is the no-effect control and ±100 the full control effect; nearly all actives have a fitted effect of over 20% in size
[18] = target: Androgen receptor (Homo sapiens) (UniProt P10275); test: qHTS assay to identify small molecule agonists of the androgen receptor (AR) signaling pathway (AID 743036; active means well fitted activation curve with a large enough effect in the signal ratio in the repeat runs, with a control signal flat, not every such curve was filed as active; inconclusive means weak or mixed curves, or effect the other way; inactive means no such curve, though single readings can be large or run the other way; the % refers to the signal ratio; further: on the % scale 0 is the no-effect control and ±100 the full control effect)
In short: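 AR-UAS-bla HEK293 cells, plated 4 h before dosing, were treated with compound for 16 h at 37C. beta-Lactamase reporter read after 2 h with LiveBLAzer B/G FRET substrate at room temperature.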

Androgen receptor (Homo sapiens), sequence (P10275 whole entry, looked up): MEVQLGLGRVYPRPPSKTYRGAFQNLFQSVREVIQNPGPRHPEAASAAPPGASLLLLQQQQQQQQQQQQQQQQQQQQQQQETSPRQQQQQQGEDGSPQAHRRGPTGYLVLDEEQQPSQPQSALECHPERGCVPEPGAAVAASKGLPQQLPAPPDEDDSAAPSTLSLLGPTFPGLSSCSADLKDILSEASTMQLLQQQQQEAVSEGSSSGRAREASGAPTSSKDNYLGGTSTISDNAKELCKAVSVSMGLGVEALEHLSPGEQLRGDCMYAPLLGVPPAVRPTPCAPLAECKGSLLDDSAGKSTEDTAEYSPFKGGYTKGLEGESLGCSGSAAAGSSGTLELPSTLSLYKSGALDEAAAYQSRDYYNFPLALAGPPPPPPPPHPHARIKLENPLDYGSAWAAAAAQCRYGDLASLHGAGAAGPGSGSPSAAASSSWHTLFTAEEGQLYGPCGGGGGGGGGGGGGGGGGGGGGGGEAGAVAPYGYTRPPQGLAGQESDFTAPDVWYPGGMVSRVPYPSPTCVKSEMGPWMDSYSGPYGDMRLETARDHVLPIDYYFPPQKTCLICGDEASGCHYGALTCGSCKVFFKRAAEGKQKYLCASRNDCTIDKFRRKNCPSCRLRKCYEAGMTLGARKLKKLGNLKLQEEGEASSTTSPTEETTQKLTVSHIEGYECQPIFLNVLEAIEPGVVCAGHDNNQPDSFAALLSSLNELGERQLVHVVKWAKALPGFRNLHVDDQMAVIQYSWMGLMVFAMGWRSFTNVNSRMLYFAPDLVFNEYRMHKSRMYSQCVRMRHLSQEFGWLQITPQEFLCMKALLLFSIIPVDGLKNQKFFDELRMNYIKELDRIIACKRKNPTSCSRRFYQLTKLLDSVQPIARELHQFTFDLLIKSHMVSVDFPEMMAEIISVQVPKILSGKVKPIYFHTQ
Aromatase (Homo sapiens), sequence (P11511 whole entry, looked up): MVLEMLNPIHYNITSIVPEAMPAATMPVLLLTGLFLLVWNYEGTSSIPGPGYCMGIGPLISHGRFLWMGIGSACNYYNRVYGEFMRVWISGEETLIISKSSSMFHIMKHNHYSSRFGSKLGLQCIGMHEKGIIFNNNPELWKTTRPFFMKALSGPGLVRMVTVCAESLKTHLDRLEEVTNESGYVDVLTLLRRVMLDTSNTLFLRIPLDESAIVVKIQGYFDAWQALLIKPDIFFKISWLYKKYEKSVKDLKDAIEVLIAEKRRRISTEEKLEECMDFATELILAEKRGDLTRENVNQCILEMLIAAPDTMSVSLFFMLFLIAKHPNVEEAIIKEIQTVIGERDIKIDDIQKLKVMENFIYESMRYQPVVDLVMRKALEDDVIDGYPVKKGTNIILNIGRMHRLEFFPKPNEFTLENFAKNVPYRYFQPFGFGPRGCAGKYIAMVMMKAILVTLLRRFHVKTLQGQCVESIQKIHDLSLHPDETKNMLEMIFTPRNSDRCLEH
Estrogen receptor (Homo sapiens), sequence (P03372 whole entry, looked up): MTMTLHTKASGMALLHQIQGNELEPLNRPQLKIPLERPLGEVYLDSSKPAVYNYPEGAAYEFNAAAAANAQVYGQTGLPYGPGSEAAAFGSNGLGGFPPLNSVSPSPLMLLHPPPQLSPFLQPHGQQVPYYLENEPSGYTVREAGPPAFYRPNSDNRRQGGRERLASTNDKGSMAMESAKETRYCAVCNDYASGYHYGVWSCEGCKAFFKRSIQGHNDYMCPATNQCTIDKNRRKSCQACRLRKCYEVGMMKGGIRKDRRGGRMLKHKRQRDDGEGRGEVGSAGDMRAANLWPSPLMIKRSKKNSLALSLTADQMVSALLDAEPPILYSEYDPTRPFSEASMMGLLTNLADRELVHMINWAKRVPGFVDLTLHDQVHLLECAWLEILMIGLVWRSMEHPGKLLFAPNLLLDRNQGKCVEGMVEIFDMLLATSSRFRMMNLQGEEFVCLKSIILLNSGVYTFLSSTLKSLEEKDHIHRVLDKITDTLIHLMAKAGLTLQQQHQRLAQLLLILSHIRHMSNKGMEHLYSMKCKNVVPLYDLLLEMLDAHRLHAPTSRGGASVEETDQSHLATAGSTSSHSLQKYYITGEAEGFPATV

N=C1C=CC(=C(c2ccc(N)cc2)c2ccc(N)cc2)C=C1
Potency [1]: 9.69 µM (active)
Potency [2]: 6.86 µM (active)
Potency [3]: 7.7 µM (active)
Potency [4]: 15.5 µM (active)
Potency [5]: 2.19 µM (active)
Potency [6]: inactive
Potency [7]: 15.4 µM (active)
Potency [8]: 2.43 µM (active)
Potency [9]: 9.69 µM (active)
Potency [10]: 1.38 µM (active)
Potency [11]: 13.7 µM (active)
Potency (Aromatase (Homo sapiens)): 4.86 µM (active)

CCOC(=O)O[C@]1(C(=O)OCCl)CC[C@H]2[C@@H]3CCC4=CC(=O)C=C[C@]4(C)[C@H]3[C@@H](O)C[C@@]21C
Potency [1]: inactive
Potency [2]: inactive
Potency [3]: inactive
Potency [4]: inactive
Potency [7]: inactive
Potency [9]: inactive
Potency [12]: inactive
Potency [13]: inactive
Potency [10]: inactive
Potency [11]: inactive
Potency (Aromatase (Homo sapiens)): inactive

C=CC(=O)OCC(CO)(COC(=O)C=C)COC(=O)C=C
Potency [1]: 1.73 µM (active) and 2.17 µM (active)
Potency [2]: 1.22 µM (active) and 2.43 µM (active)
Potency [3]: 1.37 µM (active) and 1.72 µM (active)
Potency [4]: 6.94 µM (active) and 11 µM (active)
Potency [5]: 3.9 µM (active) and 4.9 µM (active)
Potency [7]: 17.3 µM (active) and 27.3 µM (active)
Potency [8]: 2.18 µM (active) and 3.86 µM (active)
Potency [9]: 2.44 µM (active) and 2.17 µM (active)
Potency [12]: 1.73 µM (active) and 1.72 µM (active)
Potency [13]: inactive
Potency [10]: 39 µM (active) and 49 µM (active)
Potency [14]: 13.9 µM [inconclusive] (active) and 12.3 µM [inconclusive] (active)
Potency [11]: 27.4 µM (active) and 27.3 µM (active)
Potency (Aromatase (Homo sapiens)): 2.74 µM (active) and 5.45 µM (active)

Nc1ccccc1O
Potency [1]: 7.59 µM (active)
Potency [2]: 6.77 µM (active)
Potency [3]: 5.38 µM (active)
Potency [4]: inactive
Potency [7]: 53.8 µM (active)
Potency [9]: 26.9 µM (active)
Potency [12]: 42.7 µM (active)
Potency [13]: inactive
Potency [15]: inactive
Potency [10]: inactive
Potency [14]: inactive
Potency (Aromatase (Homo sapiens)): 67.7 µM (active)

O=C(Oc1cccc2cccnc12)c1ccccc1
Potency [1]: 2.66 µM (active)
Potency [2]: 2.98 µM (active)
Potency [3]: 6.68 µM (active)
Potency [4]: 7.56 µM (active)
Potency [7]: 6.99 µM (active)
Potency [9]: 13.3 µM (active)
Potency [12]: 13.3 µM (active)
Potency [15]: inactive
Potency [10]: inactive
Potency [14]: inactive
Potency [16]: inactive
Potency [11]: inactive
Potency (Aromatase (Homo sapiens)): 18.8 µM (active)

N/C(=N\N=C\c1ccc(Cl)cc1)N/N=C/c1ccc(Cl)cc1
Potency [1]: inactive
Potency [2]: inactive
Potency [3]: inactive
Potency [4]: inactive
Potency [7]: inactive
Potency [12]: 29.8 µM (active)
Potency [13]: inactive
Potency [15]: inactive
Potency [10]: inactive
Potency [14]: inactive
activation ([17]; at 70.3 µM (top of the series)): -3.33% (inactive)
Potency [16]: inactive
Potency [11]: inactive
Potency (Aromatase (Homo sapiens)): inactive

O=C1C=CC(=O)N1c1ccc(Cc2ccc(N3C(=O)C=CC3=O)cc2)cc1
Potency [1]: 0.969 µM (active)
Potency [2]: 1.22 µM (active)
Potency [3]: 1.54 µM (active)
Potency [4]: 17.4 µM (active)
Potency [7]: 54.5 µM (active)
Potency [9]: 10.9 µM (active)
Potency [12]: 8.63 µM (active)
Potency [13]: inactive
Potency [10]: 21.9 µM (active)
Potency [11]: inactive
Potency (Aromatase (Homo sapiens)): 9.69 µM (active)

CCN(CC)CCNC(=O)c1c(C)[nH]c(/C=C2\C(=O)Nc3ccc(F)cc32)c1C
Potency [1]: 5.96 µM (active)
Potency [2]: 9.44 µM (active)
Potency [3]: 7.5 µM (active)
Potency [4]: inactive
Potency [7]: inactive
Potency [9]: 26.6 µM (active)
Potency [10]: inactive
Potency [11]: 9.44 µM (active)

CCCCCCC[N+](CC)(CC)CCCCc1ccc(Cl)cc1
Potency [1]: 1.01 µM (active)
Potency [2]: 1.43 µM (active)
Potency [3]: 1.27 µM (active)
Potency [4]: inactive
Potency [9]: inactive
Potency [12]: 12.7 µM (active)
Potency [13]: inactive
Potency [10]: 8.11 µM (active)
Potency [14]: inactive
Potency [11]: inactive

CN(C)C(=O)C1(N2CCCCC2)CCN(CC[C@@]2(c3ccc(Cl)c(Cl)c3)CN(C(=O)c3ccccc3)CCO2)CC1
Potency [1]: 7.19 µM (active)
Potency [2]: 8.07 µM (active)
Potency [3]: 5.71 µM (active)
Potency [4]: 16.2 µM (active)
Potency [6]: inactive
Potency [7]: 50.9 µM (active)
Potency [8]: 28.6 µM (active)
Potency [9]: 5.09 µM (active)
Potency [12]: 4.54 µM (active)
Potency [10]: 51.3 µM (active)
Potency [11]: 64.1 µM (active)
Potency (Aromatase (Homo sapiens)): 40.4 µM (active)

OCCN1CCN(CC/C=C2/c3ccccc3Sc3ccc(C(F)(F)F)cc32)CC1
Potency [1]: 9.44 µM (active)
Potency [2]: 13.3 µM (active)
Potency [3]: 11.9 µM (active)
Potency [4]: 19 µM (active)
Potency [6]: inactive
Potency [9]: 15 µM (active)
Potency [12]: 11.9 µM (active)
Potency [15]: inactive
Potency [14]: inactive
activation ([17]; at 70.3 µM (top of the series)): -29.2% (inactive)
Potency [16]: inactive
Potency [11]: inactive
Potency (Aromatase (Homo sapiens)): inactive

[Cl][Au]([Cl])[Cl]
Potency [1]: 13.7 µM (active)
Potency [2]: 12.2 µM (active)
Potency [3]: 13.7 µM (active)
Potency [4]: 21.9 µM (active)
Potency [7]: 48.6 µM (active)
Potency [9]: 3.86 µM (active)
Potency (Aromatase (Homo sapiens)): 24.3 µM (active)

O=C(Nc1cccc([N+](=O)[O-])c1)c1cc2ccccc2cc1O
Potency [1]: 2.17 µM (active)
Potency [2]: 2.17 µM (active)
Potency [3]: 2.17 µM (active)
Potency [4]: 1.38 µM (active)
Potency [18]: inactive
Potency [8]: 6.86 µM (active)
Potency [9]: 1.72 µM (active)
Potency [12]: 0.864 µM (active)
Potency [13]: inactive
Potency [10]: 49 µM (active)
Potency [14]: inactive
Potency [16]: 8.63 µM (active)
Potency (Aromatase (Homo sapiens)): 2.73 µM (active)

Clc1ccccc1C(c1ccccc1)(c1ccccc1)n1ccnc1
Potency [1]: 5.07 µM (active) and 5.45 µM (active)
Potency [2]: 10.1 µM (active) and 15.4 µM (active)
Potency [3]: 8.04 µM (active) and 3.44 µM (active)
Potency [4]: 54.9 µM (active)
Potency [7]: inactive
Potency [9]: 8.04 µM (active) and 21.7 µM (active)
Potency [12]: 3.59 µM (active) and 3.86 µM (active)
Potency [13]: inactive
Potency [15]: 6.44 µM [inconclusive] (active) and 15.5 µM [inconclusive] (active)
Potency [10]: inactive and 54.9 µM (active)
Potency [14]: inactive
activation ([17]; at 32.5 µM (top of the series)): -14.7% (inactive)
Potency [11]: inactive
Potency (Aromatase (Homo sapiens)): 4.52 µM (active) and 6.86 µM (active)

COc1ccc(-c2ccc3cc(C(=O)O)ccc3c2)cc1C12CC3CC(CC(C3)C1)C2
Potency [1]: inactive
Potency [2]: inactive
Potency [3]: inactive
Potency [4]: inactive
Potency [7]: inactive
Potency [9]: 1.68 µM (active)
Potency [12]: 1.33 µM (active)
Potency [13]: inactive
Potency [15]: 7.56 µM [inconclusive] (active)
Potency [10]: inactive
Potency [14]: inactive
activation ([17]; at 70.3 µM (top of the series)): -4.61% (inactive)
Potency [16]: 0.376 µM (active)
Potency [11]: inactive
